According to publication PMC7862700, “An all-to-all approach to the identification of sequence-specific readers for epigenetic DNA modifications on cytosine”:

How the values were obtained:
Experiment in all cases: DAPPL (digital affinity profiling via proximity ligation, sequencing); 10 mM Tris-HCl pH 7.5, 50 mM NaCl, 1 mM DTT, 4% glycerol, room temperature, 30 min; GST-TFs on glutathione beads, 16-mer random dsDNA library, 0.1% formaldehyde crosslink after washing; high values mean tight binding
FEV = target: T1, FEV (Homo sapiens, UniProt Q99581 1-238); conditions: protein: recombinant; tags: N-terminal GST; dsDNA, one strand shown
T1 sequence: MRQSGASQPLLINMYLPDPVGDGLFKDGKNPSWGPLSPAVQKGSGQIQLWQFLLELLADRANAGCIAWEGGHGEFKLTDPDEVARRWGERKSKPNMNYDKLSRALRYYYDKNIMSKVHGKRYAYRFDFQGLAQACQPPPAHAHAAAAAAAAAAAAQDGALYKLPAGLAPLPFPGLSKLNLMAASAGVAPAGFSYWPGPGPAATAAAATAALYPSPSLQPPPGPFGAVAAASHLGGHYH
Procedure, shortened: (§1)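 Sequencing on an Illumina NextSeq500 followed washing, crosslinking with 0.1% formaldehyde, proximity ligation (BsaI/T4 ligase, 1 h, 37 °C) and PCR amplification of pools that had been incubated for 30 min at room temperature with 200 nmole of a random double-stranded 16-mer DNA library in Tris/NaCl/DTT/glycerol buffer. Each pool held DNA-barcoded human transcription factors, expressed in yeast as GST fusions and captured on glutathione beads, plus a tag-only sample. Binding signal is a hexamer's read frequency for a factor divided by its frequency in the tag-only sample.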

ETV5 = ETV5 (Homo sapiens, UniProt P41161 1-510); conditions: protein: recombinant; tags: N-terminal GST; dsDNA, one strand shown
Sequence of ETV5 (P41161 whole entry): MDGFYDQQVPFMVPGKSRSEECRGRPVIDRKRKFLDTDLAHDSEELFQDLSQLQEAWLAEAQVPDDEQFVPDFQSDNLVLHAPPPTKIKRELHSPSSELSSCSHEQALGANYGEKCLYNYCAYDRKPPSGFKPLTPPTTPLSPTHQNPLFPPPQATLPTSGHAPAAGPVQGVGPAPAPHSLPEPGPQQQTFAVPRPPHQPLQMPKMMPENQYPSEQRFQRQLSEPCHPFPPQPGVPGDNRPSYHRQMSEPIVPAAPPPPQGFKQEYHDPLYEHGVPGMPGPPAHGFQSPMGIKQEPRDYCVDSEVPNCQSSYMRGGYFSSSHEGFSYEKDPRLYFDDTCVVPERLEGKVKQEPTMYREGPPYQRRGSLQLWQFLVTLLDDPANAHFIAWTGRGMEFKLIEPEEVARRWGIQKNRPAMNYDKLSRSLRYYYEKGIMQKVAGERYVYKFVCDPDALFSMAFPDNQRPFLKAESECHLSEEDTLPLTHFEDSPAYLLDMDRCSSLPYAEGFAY
Procedure, shortened: as §1

SPIC = target: T2, SPIC (Homo sapiens, UniProt Q8N5J4 1-248); conditions: protein: recombinant; tags: N-terminal GST; dsDNA, one strand shown
T2 sequence: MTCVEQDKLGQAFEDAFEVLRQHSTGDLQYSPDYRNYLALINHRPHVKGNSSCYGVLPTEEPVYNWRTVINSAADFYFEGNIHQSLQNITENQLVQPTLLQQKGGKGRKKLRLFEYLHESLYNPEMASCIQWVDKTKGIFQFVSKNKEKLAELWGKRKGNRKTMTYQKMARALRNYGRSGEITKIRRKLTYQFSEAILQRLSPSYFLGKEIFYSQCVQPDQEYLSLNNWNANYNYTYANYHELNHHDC
Procedure, shortened: as §1

ELF4 = ELF4 (Homo sapiens, UniProt Q99607 1-663); conditions: protein: recombinant; tags: N-terminal GST; dsDNA, one strand shown
Sequence of ELF4 (Q99607 whole entry): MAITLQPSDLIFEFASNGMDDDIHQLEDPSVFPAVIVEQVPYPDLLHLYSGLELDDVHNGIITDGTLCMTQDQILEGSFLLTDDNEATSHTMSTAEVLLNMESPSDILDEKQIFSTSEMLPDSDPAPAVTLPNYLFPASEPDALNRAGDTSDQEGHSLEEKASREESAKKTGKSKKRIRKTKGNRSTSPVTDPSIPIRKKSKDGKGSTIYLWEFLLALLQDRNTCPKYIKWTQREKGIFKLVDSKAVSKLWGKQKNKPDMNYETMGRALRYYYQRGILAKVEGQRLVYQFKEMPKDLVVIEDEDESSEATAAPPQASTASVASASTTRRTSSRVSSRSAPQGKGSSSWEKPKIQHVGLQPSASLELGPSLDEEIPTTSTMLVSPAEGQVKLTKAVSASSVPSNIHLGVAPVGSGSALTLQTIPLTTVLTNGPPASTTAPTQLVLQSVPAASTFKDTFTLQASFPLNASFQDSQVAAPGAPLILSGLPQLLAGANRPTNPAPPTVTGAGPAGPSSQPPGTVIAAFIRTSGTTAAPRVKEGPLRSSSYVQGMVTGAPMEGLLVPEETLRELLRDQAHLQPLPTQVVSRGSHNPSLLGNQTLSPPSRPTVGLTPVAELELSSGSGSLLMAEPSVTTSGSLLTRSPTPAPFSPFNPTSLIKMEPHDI
Procedure, shortened: as §1

ELK4 = target: T3, ELK4 (Homo sapiens, UniProt P28324-2 1-405); conditions: protein: recombinant; tags: N-terminal GST; dsDNA, one strand shown
T3 sequence: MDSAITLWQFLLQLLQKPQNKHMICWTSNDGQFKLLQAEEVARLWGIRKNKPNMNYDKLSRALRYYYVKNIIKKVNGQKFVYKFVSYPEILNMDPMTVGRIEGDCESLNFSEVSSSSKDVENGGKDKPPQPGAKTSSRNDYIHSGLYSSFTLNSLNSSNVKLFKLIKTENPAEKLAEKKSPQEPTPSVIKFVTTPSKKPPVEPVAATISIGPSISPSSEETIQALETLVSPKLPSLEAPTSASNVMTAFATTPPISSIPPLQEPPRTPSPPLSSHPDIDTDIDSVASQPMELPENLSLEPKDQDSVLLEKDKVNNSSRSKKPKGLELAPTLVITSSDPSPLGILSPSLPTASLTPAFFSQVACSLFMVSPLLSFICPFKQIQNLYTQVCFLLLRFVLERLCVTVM
Procedure, shortened: as §1

ETV2 = target: T4, ETV2 (Homo sapiens, UniProt O00321 1-342); conditions: protein: recombinant; tags: N-terminal GST; dsDNA, one strand shown
T4 sequence: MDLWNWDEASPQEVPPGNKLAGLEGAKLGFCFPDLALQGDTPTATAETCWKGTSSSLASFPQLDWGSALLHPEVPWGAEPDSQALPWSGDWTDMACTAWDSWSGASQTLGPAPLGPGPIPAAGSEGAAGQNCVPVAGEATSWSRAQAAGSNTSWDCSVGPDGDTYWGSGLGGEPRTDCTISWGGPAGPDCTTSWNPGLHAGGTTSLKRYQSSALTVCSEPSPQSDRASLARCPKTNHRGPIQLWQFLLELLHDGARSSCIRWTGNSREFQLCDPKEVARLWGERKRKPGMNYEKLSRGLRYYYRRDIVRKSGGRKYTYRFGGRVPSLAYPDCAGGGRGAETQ
Procedure, shortened: as §1

ELF3 = target: T5, ELF3 (Homo sapiens, UniProt P78545 1-371); conditions: protein: recombinant; tags: N-terminal GST; dsDNA, one strand shown
T5 sequence: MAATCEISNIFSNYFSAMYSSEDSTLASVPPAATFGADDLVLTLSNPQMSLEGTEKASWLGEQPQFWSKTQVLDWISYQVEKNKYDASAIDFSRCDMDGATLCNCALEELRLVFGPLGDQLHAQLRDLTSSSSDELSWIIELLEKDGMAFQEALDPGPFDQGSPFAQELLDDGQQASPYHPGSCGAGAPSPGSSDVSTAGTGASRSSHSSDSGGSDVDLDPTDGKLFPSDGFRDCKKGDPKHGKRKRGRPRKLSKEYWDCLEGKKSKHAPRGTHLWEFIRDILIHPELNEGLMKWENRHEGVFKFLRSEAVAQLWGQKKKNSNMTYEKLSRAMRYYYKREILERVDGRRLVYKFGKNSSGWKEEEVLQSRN
Procedure, shortened: as §1

CRX = CRX (Homo sapiens, UniProt O43186 1-299); conditions: protein: recombinant; tags: N-terminal GST; dsDNA, one strand shown
Sequence of CRX (O43186 whole entry): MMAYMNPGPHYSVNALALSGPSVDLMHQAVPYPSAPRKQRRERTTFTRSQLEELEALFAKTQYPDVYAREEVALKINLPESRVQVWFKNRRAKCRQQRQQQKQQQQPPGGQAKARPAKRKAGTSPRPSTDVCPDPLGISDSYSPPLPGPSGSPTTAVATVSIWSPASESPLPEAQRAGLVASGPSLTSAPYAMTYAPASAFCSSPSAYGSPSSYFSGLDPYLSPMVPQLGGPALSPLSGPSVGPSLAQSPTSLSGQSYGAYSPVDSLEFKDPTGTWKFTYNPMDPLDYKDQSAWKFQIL
Procedure, shortened: as §1

ETV1 = ETV1 (Homo sapiens, UniProt P50549 1-477); conditions: protein: recombinant; tags: N-terminal GST; dsDNA, one strand shown
Sequence of ETV1 (P50549 whole entry): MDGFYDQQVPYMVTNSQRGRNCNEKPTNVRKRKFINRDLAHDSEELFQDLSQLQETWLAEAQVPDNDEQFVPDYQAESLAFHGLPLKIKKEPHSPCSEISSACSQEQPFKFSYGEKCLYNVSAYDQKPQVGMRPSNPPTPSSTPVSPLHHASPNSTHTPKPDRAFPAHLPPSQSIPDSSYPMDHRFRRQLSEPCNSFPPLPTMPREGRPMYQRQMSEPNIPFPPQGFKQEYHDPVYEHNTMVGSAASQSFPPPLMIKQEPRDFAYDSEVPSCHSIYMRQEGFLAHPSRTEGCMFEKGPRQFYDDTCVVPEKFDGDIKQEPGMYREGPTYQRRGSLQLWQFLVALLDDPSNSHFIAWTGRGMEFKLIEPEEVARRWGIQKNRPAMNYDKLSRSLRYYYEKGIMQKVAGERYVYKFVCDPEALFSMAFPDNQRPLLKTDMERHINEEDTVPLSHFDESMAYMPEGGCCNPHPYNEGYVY
Procedure, shortened: as §1

ERF = target: T6, ERF (Homo sapiens, UniProt P50548 1-548); conditions: protein: recombinant; tags: N-terminal GST; dsDNA, one strand shown
T6 sequence: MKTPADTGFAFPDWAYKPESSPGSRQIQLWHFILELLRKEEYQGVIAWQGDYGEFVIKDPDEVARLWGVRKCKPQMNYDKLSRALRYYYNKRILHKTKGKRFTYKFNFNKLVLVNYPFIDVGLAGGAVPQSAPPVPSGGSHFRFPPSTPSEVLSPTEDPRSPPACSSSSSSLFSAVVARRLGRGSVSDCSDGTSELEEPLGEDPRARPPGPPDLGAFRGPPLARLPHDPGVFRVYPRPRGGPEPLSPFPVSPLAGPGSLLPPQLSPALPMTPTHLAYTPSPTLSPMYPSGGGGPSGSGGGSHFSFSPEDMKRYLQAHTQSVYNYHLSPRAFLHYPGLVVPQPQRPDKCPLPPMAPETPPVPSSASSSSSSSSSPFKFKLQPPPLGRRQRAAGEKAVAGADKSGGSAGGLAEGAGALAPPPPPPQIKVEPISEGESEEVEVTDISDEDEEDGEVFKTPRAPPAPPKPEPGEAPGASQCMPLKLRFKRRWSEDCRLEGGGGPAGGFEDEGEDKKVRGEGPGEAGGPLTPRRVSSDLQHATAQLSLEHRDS
Procedure, shortened: as §1

ETV3L = target: T7, ETV3L (Homo sapiens, UniProt Q6ZN32 1-361); conditions: protein: recombinant; tags: N-terminal GST; dsDNA, one strand shown
T7 sequence: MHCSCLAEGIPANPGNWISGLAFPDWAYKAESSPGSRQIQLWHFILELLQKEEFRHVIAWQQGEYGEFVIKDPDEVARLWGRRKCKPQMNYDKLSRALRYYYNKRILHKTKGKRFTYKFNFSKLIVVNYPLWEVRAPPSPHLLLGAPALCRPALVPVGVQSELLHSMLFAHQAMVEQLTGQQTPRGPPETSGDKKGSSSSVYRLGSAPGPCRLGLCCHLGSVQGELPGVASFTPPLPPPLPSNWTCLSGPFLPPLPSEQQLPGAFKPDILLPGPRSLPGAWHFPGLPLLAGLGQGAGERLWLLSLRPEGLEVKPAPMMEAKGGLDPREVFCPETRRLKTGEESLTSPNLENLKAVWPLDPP
Procedure, shortened: as §1

ETS2 = target: T8, ETS2 (Homo sapiens, UniProt P15036 1-469); conditions: protein: recombinant; tags: N-terminal GST; dsDNA, one strand shown
T8 sequence: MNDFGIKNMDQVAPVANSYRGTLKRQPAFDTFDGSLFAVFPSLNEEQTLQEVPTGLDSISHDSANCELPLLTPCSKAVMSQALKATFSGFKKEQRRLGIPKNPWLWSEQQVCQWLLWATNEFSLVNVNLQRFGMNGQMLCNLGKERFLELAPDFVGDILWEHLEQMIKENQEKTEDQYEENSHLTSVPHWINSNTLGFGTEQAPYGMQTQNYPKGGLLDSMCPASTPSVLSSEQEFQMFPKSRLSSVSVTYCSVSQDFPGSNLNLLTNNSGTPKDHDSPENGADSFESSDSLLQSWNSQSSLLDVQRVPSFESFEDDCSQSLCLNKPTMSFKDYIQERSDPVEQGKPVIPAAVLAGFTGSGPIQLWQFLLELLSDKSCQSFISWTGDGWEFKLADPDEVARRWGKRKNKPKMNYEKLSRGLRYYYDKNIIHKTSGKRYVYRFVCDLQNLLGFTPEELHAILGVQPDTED
Procedure, shortened: as §1

SPDEF = target: T9, SPDEF (Homo sapiens, UniProt O95238 1-335); conditions: protein: recombinant; tags: N-terminal GST; dsDNA, one strand shown
T9 sequence: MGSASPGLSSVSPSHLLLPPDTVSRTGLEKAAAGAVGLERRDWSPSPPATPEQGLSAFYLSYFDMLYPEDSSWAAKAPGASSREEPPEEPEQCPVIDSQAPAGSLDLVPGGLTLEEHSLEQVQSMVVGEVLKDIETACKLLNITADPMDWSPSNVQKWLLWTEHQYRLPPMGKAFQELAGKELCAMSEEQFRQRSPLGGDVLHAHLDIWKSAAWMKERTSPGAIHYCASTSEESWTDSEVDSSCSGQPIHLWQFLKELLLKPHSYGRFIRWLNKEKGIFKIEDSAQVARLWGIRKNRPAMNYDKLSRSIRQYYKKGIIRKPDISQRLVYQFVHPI
Procedure, shortened: as §1

ETV7 = target: T10, ETV7 (Homo sapiens, UniProt Q9Y603 1-341); conditions: protein: recombinant; tags: N-terminal GST; dsDNA, one strand shown
T10 sequence: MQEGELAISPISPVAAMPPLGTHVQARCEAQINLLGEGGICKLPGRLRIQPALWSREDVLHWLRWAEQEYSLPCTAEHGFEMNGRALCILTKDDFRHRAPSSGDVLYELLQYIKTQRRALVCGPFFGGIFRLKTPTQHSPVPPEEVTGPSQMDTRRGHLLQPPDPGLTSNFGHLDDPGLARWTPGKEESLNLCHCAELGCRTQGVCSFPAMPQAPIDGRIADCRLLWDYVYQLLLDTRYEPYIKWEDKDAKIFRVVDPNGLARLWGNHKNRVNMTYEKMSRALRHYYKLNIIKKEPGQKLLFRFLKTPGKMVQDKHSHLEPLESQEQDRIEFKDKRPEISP
Procedure, shortened: as §1

ELF5 = target: T11, ELF5 (Homo sapiens, UniProt Q9UKW6-2 1-255); conditions: protein: recombinant; tags: N-terminal GST; dsDNA, one strand shown
T11 sequence: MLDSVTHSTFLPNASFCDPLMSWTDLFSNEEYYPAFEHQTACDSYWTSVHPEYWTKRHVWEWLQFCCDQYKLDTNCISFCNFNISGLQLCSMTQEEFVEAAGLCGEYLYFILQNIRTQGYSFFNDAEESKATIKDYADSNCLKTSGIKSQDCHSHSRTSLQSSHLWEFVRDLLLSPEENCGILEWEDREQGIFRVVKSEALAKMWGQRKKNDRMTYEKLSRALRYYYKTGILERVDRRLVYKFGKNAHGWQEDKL
Procedure, shortened: as §1

ETV3 = target: T12, ETV3 (Homo sapiens, UniProt P41162-2 1-143); conditions: protein: recombinant; tags: N-terminal GST; dsDNA, one strand shown
T12 sequence: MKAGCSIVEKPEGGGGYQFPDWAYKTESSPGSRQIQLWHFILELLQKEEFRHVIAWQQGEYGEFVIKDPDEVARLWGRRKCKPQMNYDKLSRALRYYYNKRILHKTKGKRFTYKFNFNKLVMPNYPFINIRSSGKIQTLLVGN
Procedure, shortened: as §1

ETV6 = ETV6 (Homo sapiens, UniProt P41212 1-452); conditions: protein: recombinant; tags: N-terminal GST; dsDNA, one strand shown
Sequence of ETV6 (P41212 whole entry): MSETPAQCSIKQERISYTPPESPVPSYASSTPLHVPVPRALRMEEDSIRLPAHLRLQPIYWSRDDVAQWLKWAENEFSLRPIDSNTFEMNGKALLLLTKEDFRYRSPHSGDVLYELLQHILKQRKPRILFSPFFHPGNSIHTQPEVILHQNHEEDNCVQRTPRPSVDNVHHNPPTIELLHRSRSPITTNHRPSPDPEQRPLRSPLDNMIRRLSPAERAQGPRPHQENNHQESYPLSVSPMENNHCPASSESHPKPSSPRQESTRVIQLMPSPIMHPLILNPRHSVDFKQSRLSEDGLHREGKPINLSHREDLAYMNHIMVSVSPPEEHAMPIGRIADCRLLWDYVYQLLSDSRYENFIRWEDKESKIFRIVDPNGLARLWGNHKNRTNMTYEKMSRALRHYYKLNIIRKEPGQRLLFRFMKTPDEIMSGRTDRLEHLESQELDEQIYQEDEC
Procedure, shortened: as §1

HSF1 = HSF1 (Homo sapiens, UniProt Q00613 1-529); conditions: protein: recombinant; tags: N-terminal GST; chain copies: 3; dsDNA, one strand shown
Sequence of HSF1 (Q00613 whole entry): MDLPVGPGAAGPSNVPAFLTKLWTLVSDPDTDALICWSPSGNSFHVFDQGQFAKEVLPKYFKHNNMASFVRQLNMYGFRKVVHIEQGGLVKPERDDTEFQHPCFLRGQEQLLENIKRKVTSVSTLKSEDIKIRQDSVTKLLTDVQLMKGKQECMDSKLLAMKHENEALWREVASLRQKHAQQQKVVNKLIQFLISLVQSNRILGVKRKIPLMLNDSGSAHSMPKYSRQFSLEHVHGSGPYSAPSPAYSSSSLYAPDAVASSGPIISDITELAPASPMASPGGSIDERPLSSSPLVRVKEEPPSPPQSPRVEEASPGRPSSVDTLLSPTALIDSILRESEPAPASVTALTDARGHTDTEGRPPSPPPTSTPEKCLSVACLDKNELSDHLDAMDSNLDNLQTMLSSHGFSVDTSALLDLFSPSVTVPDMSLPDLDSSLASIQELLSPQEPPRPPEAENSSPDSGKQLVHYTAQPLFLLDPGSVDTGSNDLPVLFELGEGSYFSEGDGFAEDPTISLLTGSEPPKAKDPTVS
Procedure, shortened: as §1

Sequence | binding signal (FEV) | binding signal (ETV5) | binding signal (SPIC) | binding signal (ELF4) | binding signal (ELK4) | binding signal (ETV2) | binding signal (ELF3) | binding signal (CRX) | binding signal (ETV1) | binding signal (ERF) | binding signal (ETV3L) | binding signal (ETS2) | binding signal (SPDEF) | binding signal (ETV7) | binding signal (ELF5) | binding signal (ETV3) | binding signal (ETV6) | binding signal (HSF1)
CCTACC | 1.29 fold enrichment (6-mer frequency, TF over GST control) | 1.35 fold enrichment (6-mer frequency, TF over GST control) | 1.36 fold enrichment (6-mer frequency, TF over GST control) | 1.4 fold enrichment (6-mer frequency, TF over GST control) | 1.22 fold enrichment (6-mer frequency, TF over GST control) | 1.38 fold enrichment (6-mer frequency, TF over GST control) | 1.1 fold enrichment (6-mer frequency, TF over GST control) | 1.07 fold enrichment (6-mer frequency, TF over GST control) | 1.47 fold enrichment (6-mer frequency, TF over GST control) | 1.37 fold enrichment (6-mer frequency, TF over GST control) | 1.37 fold enrichment (6-mer frequency, TF over GST control) | 1.36 fold enrichment (6-mer frequency, TF over GST control) | 1.35 fold enrichment (6-mer frequency, TF over GST control) | 1.21 fold enrichment (6-mer frequency, TF over GST control) | 1.44 fold enrichment (6-mer frequency, TF over GST control) | 1.35 fold enrichment (6-mer frequency, TF over GST control) | 1.32 fold enrichment (6-mer frequency, TF over GST control) | 
CCTAGA |  | 1.01 fold enrichment (6-mer frequency, TF over GST control) |  |  | 1.07 fold enrichment (6-mer frequency, TF over GST control) |  | 1.12 fold enrichment (6-mer frequency, TF over GST control) | 1.22 fold enrichment (6-mer frequency, TF over GST control) |  | 1.05 fold enrichment (6-mer frequency, TF over GST control) |  | 1.05 fold enrichment (6-mer frequency, TF over GST control) | 1.01 fold enrichment (6-mer frequency, TF over GST control) |  |  |  |  | 1.88 fold enrichment (6-mer frequency, TF over GST control)
